# In the supplement of paper PMC6522484:
# ± gives the standard deviation of the averaged measurements.
# What was measured:
# DLD1 [1] = experiment: cell viability (CellTiter-Glo) relative to plate median (fraction of plate median); higher = more viable cells; conditions: 5 µM; treatment time 24 h; reporter: 7TFP
# Summary of the method: (§1)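 Cells were seeded in 384-well plates; these were colorectal cancer lines stably transduced with lentiviral 7TFP or TCF4/Wnt firefly luciferase reporters. After 24 h, library compounds went in at a final 5 µM, and exposure lasted 24 h. Parallel plates were then read for firefly luciferase or CellTiterGlo luminescence, each well normalised to its plate median, with two independent replicates averaged.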
# HCT116 = experiment: as above; conditions: 5 µM; treatment time 24 h; reporter: TCF4/Wnt
# Summary of the method: as §1
# SW480 [2] = experiment: as above; conditions: 5 µM; treatment time 24 h; reporter: 7TFP
# Summary of the method: as §1
# DLD1 [3] = experiment: TCF/Wnt firefly luciferase reporter signal relative to plate median (fraction of plate median); higher = higher Wnt reporter signal; conditions: 5 µM; treatment time 24 h; reporter: 7TFP
# Summary of the method: as §1
# SW480 [4] = experiment: as above; conditions: 5 µM; treatment time 24 h; reporter: 7TFP
# Summary of the method: as §1
SMILES,cell viability (DLD1 [1]),cell viability (HCT116),cell viability (SW480 [2]),TCF/Wnt firefly luciferase reporter signal (DLD1 [3]),TCF/Wnt firefly luciferase reporter signal (SW480 [4])
O=C1O[C@H]([C@@H](O)CO)C(O)=C1O,0.983 ± 0.024,1.02 ± 0.12,1.01 ± 0.035,0.87 ± 0.069,0.969 ± 0.073
COc1cc(C(C)=O)cc(OC)c1O,1.03,0.922 ± 0.086,1.01 ± 0.018,0.946 ± 0.1,0.958 ± 0.012
OCCc1ccccc1,0.986,0.995 ± 0.05,0.959 ± 0.03,1.16 ± 0.085,1.12 ± 0.092
CCN(CC)CCOC(=O)C(c1ccccc1)c1ccccc1,0.982 ± 0.068,0.972 ± 0.054,0.917 ± 0.036,0.904 ± 0.14,0.929 ± 0.0057
O=C1OCCN1/N=C/c1ccc([N+](=O)[O-])o1,0.984 ± 0.023,1.05 ± 0.028,0.999 ± 0.0014,1.1 ± 0.078,1.05 ± 0.078
OC[C@H]1O[C@H]([S-])[C@H](O)[C@@H](O)[C@@H]1O.[Au+],0.945 ± 0.21,0.921 ± 0.019,1.11 ± 0.021,0.891 ± 0.12,0.265 ± 0.088
CN(C)[C@@H]1C(O)=C(C(=O)NCN2CCCC2)C(=O)[C@@]2(O)C(O)=C3C(=O)c4c(O)cccc4[C@@](C)(O)[C@H]3C[C@@H]12,1.08 ± 0.13,1.06,1.02 ± 0.014,0.858 ± 0.067,1.04
Nc1c2ccccc2nc2ccccc12,0.942 ± 0.071,0.919 ± 0.11,1.03 ± 0.021,1.52 ± 0.54,1.01 ± 0.13
CC(=O)Nc1ccc(OC(=O)c2ccccc2O)cc1,0.999 ± 0.016,0.989 ± 0.03,0.978 ± 0.074,1 ± 0.095,0.891 ± 0.043
COc1ccc(-c2coc3cc(O)cc(O)c3c2=O)cc1,1.01 ± 0.065,0.888 ± 0.016,1.01 ± 0.044,0.985 ± 0.16,1.05 ± 0.064
COc1cc(C)c2c(c1C=O)Oc1c(c(C)c(O)c3c1C(O)OC3=O)OC2=O (stereo not given),0.951 ± 0.015,0.956 ± 0.028,1.06 ± 0.014,0.949 ± 0.16,0.927 ± 0.077
CC(=O)Oc1cc(OC(C)=O)c2c(c1)O[C@H](c1ccc(OC(C)=O)c(OC(C)=O)c1)[C@H](OC(C)=O)C2,1 ± 0.055,0.972 ± 0.15,1.01 ± 0.016,0.921 ± 0.044,1 ± 0.015
CC(=O)N[C@@H](C=O)[C@@H](O)[C@H](O)[C@H](O)CO,1.04 ± 0.021,1.06 ± 0.014,0.945 ± 0.013,1.18 ± 0.035,1.2 ± 0.057
Cc1c(Nc2ncccc2C(=O)O)cccc1C(F)(F)F,0.977 ± 0.016,1.1 ± 0.11,1.04 ± 0.042,1.11 ± 0.057,0.948 ± 0.14
CC(C)=CCOc1cc2oc(=O)ccc2cc1O,1.08 ± 0.014,1.19 ± 0.11,1.04 ± 0.028,1.005 ± 0.0071,1.07 ± 0.064
CCCc1nc(C(C)(C)O)c(C(=O)OCc2oc(=O)oc2C)n1Cc1ccc(-c2ccccc2-c2nnn[nH]2)cc1,0.99 ± 0.015,0.978 ± 0.045,1.01 ± 0.047,1.11 ± 0.11,1.11 ± 0.042
O=C(O)c1c2ccccc2cc2ccccc12,0.959 ± 0.043,1.02 ± 0.13,1.01 ± 0.052,0.934 ± 0.064,0.872 ± 0.073
COc1ccc2cc1Oc1ccc(cc1)C[C@H]1c3c(cc4c(c3Oc3cc5c(cc3OC)CCN(C)[C@@H]5C2)OCO4)CCN1C,1.02 ± 0.052,0.934 ± 0.052,1.14 ± 0.035,1 ± 0.054,1.05 ± 0.028
CCN(CC)C(C)CN1c2ccccc2Sc2ccccc21 (stereo not given),1.07 ± 0.11,1.02 ± 0.12,0.998 ± 0.045,0.927 ± 0.3,1.05 ± 0.078
CO[C@H]1[C@H](O)[C@@H](O)[C@H](O)[C@H](O)[C@H]1O,0.981 ± 0.018,0.953 ± 0.026,1.03 ± 0.014,1.11 ± 0.13,1.1 ± 0.092
Nc1cc(-c2ccncc2)c[nH]c1=O,1.03 ± 0.042,0.99 ± 0.057,0.928,0.903 ± 0.032,0.94 ± 0.054
COc1ccc2c(c1OC)C(=O)O[C@@H]2[C@H]1c2c(cc3c(c2OC)OCO3)CCN1C,0.9895 ± 0.0092,0.879 ± 0.0099,0.995 ± 0.0014,0.973 ± 0.17,0.945 ± 0.15
CC(C)(C)CC(C)(C)c1ccc(O)c(Cc2ccc(Cl)cc2Cl)c1,0.987 ± 0.075,1.05 ± 0.05,1.03 ± 0.014,0.86 ± 0.012,0.891 ± 0.11
"C[C@]12CC[C@@H](O)C[C@H]1CCc1ccccc12 [3alpha-HYDROXY-4,4-BISNOR-8,11,13-PODOCARPATRIENE]",1.03 ± 0.08,1.01 ± 0.27,1.03 ± 0.014,0.971 ± 0.022,1.15 ± 0.064
CCN(CC)CC(=O)Nc1c(C)cccc1C,1.05,1.1 ± 0.021,1.02 ± 0.021,1.06 ± 0.05,1.03 ± 0.021
Cc1cc(O)c2c(c1O)C(=O)c1c(O)cc(C)c(O)c1C2=O,0.979 ± 0.019,0.968 ± 0.1,0.986 ± 0.063,0.964 ± 0.039,1.01 ± 0.014
CO/C=C/C(=O)c1cc2cnc3c(=N)cc(NC(C)=O)c([nH]1)c23 [Lymphostin],1.08 ± 0.042,0.71 ± 0.12,1.14 ± 0.092,0.891 ± 0.011,0.947 ± 0.028
CC(C)=CCc1c2c(c(O)c3c(=O)c(O)c(-c4ccccc4)oc13)C=CC(C)(C)O2,1.03 ± 0.052,0.998 ± 0.088,1.025 ± 0.0071,0.935 ± 0.0099,0.974 ± 0.011
COC(=O)CC1C(C)(C)C(OC(C)=O)[C@@H]2[C@@H](OC(C)=O)[C@]34O[C@@]2(O)[C@]1(C)C3CC[C@]1(C)C4=CC(=O)O[C@H]1c1ccoc1 (stereo not given in full),1.02 ± 0.11,1.02 ± 0.098,1.04,1.01 ± 0.061,0.992 ± 0.026
CCN(CC)CCNC(=O)c1ccc(N)cc1,1 ± 0.083,0.988 ± 0.06,1.02 ± 0.055,1.045 ± 0.0071,1.08 ± 0.099
